Assay [1] is described as follows: Cell Viability - HepG2 (AID 433; calls by dose curve;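 also: potency is read from the fitted curve at half-maximal effect; potency for ATP loss meaning cytotoxicity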). The settings on record: qHTS. The method in brief:
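ATP luminescence (CellTiter-Glo) after 40 h compound exposure, 37 °C, HepG2, 1500 cells/well, complete medium. Normalized: DMSO = basal, 100 uM tamoxifen = 100% inhibition. AC50 via standard Hill equation.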
A general note: qHTS replaces the single test concentration by a dilution series.

Assay [2] can be described thus: Cell Viability - MRC5 (AID 434; calls by dose curve;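 also: potency is read from the fitted curve at half-maximal effect; potency reflects cytotoxicity seen as loss of intracellular ATP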). The settings on record: MRC5 lung fibroblast viability, qHTS. The method in brief:
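MRC5 normal human lung fibroblasts, 1500 cells/well, exposed to compound for 40 hr at 37 C. Cellular ATP was read by CellTiter-Glo luminescence; data normalized to DMSO and 100 uM tamoxifen, with AC50 from Hill fits.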

Assay [3] in a line: Cellular Toxicity (caspase-3) H-4-II-E (AID 663).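 Also: cells exposed to compound for 16 hr before readout; 0% = DMSO basal and 100% = 100 µM tamoxifen.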 The settings on record: H-4-II-E rat hepatoma; Potency: caspase-3 activation; series mostly up to 92.2 µM. In outline: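 Rat hepatoma H-4-II-E cells (1500/well) plated 5 hr, then exposed to compound titrations for 16 hr at 37 °C. Caspase-Glo 3/7 luminescence read after 20 min at RT; data normalized to DMSO and 100 uM tamoxifen, AC50 from Hill fits.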

The target in assay [4] is Cytochrome P450 3A4 (Homo sapiens) (UniProt P08684). Put plainly: qHTS Assay for Inhibitors and Substrates of Cytochrome P450 3A4 (AID 884). Also: nearly all actives have a fitted effect of over 50% in size. Also: potency is read from the fitted curve at half-maximal effect. The settings on record: recombinant CYP3A4, Luciferin-PPXE luminescence; series mostly up to 57.1 µM. The method in brief:
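20 nM human CYP3A4 with 25 uM Luciferin-PPXE (at KM) in 200 mM KPO4, preincubated 10 min with compound; NADPH regeneration started a 60 min RT reaction. Luciferin detected by luminescence, normalized to 57 uM ketoconazole as full inhibition.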

Assay [5] is described as follows: MultiTox-Fluor Cytotoxicity Assay - LYMP1-002 - Dead Cells (AID 960).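 Also: 0% = DMSO and 100% = tetraoctylammonium bromide; nearly all actives have a fitted effect of over 60% in size.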 The settings on record: LYMP1-002 lymphoblastoid cells, dead-cell protease fluorescence; series mostly up to 46.1 µM. In outline:
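Human lymphoblastoid cells (LYMP1-002), 2500/well in complete medium, were exposed to compounds for 16 hr at 37 C. Dead-cell protease activity was read as bis-AAF-R110 fluorescence (Ex/Em 485/520), normalized to DMSO and 15 uM tetraoctylammonium bromide; AC50 from Hill fits.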

A short description of assay [6]: MultiTox-Fluor Cytotoxicity Assay - LYMP1-003 - Live Cells (AID 962).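 Also: 0% = DMSO only and full loss = 92 µM tetraoctylammonium bromide; cytotoxic hits lower the live-cell protease signal.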 The settings on record: LYMP1-003 lymphoblastoid cells, MultiTox-Fluor live-cell protease fluorescence; series mostly up to 92.2 µM. The method in brief: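 LYMP1-003 human lymphoblastoid cells (2500/well) in complete medium were preincubated 5 hr at 37 C, then exposed to compounds for 16 hr at 37 C. Live-cell protease cleavage of GF-AFC read by fluorescence (Ex/Em 405/510); AC50 from Hill fits.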

A short description of assay [7]: Cell Viability - LYMP2-003 (AID 965).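 Also: cells exposed to compounds for 24 h before reading; 0% = DMSO only and full effect = 92 µM tetraoctylammonium bromide; nearly all actives have a fitted effect of over 50% in size.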 The settings on record: LYMP2-003 lymphoblastoid cell viability; series mostly up to 92.2 µM. The method in brief:
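CellTiter-Glo luminescence (cellular ATP) after 24 h compound exposure at 37 C in complete medium; 2500 cells/well, 5 h settling beforehand. Concentration-response fitted to standard Hill equation for AC50. Tetraoctylammonium bromide served as positive control.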

A short description of assay [8]: Cell Viability - LYMP2-005 (AID 967).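 Also: plate controls were DMSO only for no effect and 92 µM tetraoctylammonium bromide control for full effect.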 The settings on record: LYMP2-005 lymphoblastoid cell viability; series mostly up to 92.2 µM. In outline:
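Steps: seed 2500 LYMP2-005 cells/well, incubate 5 h at 37 C, add compound, incubate 24 h at 37 C, add CellTiter-Glo, wait 30 min at RT, read luminescence. Concentration-response data fitted to Hill equation for AC50.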

The nature of assay [9]: Cell Viability - LYMP2-015 (AID 971).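 Also: 0% = DMSO only and full effect = 92 µM tetraoctylammonium bromide; nearly all actives have a fitted effect of over 55% in size.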 The settings on record: LYMP2-015 lymphoblastoid cell viability; series mostly up to 92.2 µM. In outline:
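Human lymphoblastoid cells (2500/well) in complete medium were preincubated 5 hr at 37 C, then compound-treated 24 hr at 37 C. Intracellular ATP was read by CellTiter-Glo luminescence after 30 min at room temperature; AC50 came from Hill-equation concentration-response fits.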

A short description of assay [10]: Cell Viability - LYMP2-017 (AID 972). Also: % is scaled to controls: 0 for no effect and ±100 for the full control effect; nearly all actives have a fitted effect of over 55% in size. The settings on record: LYMP2-017 lymphoblastoid cell viability; series mostly up to 92.2 µM. The method in brief:
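Human lymphoblastoid cells (2500/well) were seeded in complete medium, held 5 hr at 37 C, then exposed to compounds for 24 hr at 37 C. Intracellular ATP was read by CellTiter-Glo luminescence after 30 min at room temperature, with AC50 values from Hill-equation fits.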

Assay [11] in a line: Cell Viability - LYMP2-007 (AID 979).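 Also: cells exposed to compound for 24 h before reading; 0% = DMSO only and the negative end = 92 µM tetraoctylammonium bromide; nearly all actives have a fitted effect of over 60% in size.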 The settings on record: LYMP2-007 lymphoblastoid cell viability; series mostly up to 92.2 µM. The method in brief: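 Human lymphoblastoid cells (2500/well) were plated in complete medium, incubated 5 hr at 37 C, then exposed to compounds for 24 hr at 37 C. Intracellular ATP was read by CellTiter-Glo luminescence after 30 min at room temperature; AC50 from Hill fits.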

The nature of assay [12]: Cell Viability - LYMP2-014 (AID 983).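 Also: plate controls were DMSO only for no effect and 92 µM tetraoctylammonium bromide for full effect; nearly all actives have a fitted effect of over 50% in size.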 The settings on record: LYMP2-014 lymphoblastoid cells, viability qHTS; series mostly up to 92.2 µM. The method in brief: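 Human lymphoblastoid cells (2500/well) were pre-incubated 5 hr at 37 C, then exposed to compounds in complete medium for 24 hr at 37 C. Intracellular ATP was read by CellTiter-Glo luminescence after 30 min at room temperature; AC50 from Hill fits.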

Assay [13] can be described thus: Cell Viability - LYMP2-016 (AID 984). Also: % is scaled to controls: 0 for no effect and ±100 for the full control effect; nearly all actives have a fitted effect of over 55% in size. The settings on record: LYMP2-016 lymphoblastoid cell viability, qHTS; series mostly up to 92.2 µM. In outline:
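qHTS, 1536-well: 2500 LYMP2-016 cells/well, 5 hr 37 C, compound added, 24 hr 37 C, CellTiter-Glo 30 min RT, luminescence. Tetraoctylammonium bromide positive control. AC50 via Hill fit.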

The nature of assay [14]: Cell Viability - LYMP2-024 (AID 988).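 Also: plate controls were DMSO only for no effect and 92 µM tetraoctylammonium bromide for full effect; nearly all actives have a fitted effect of over 60% in size.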 The settings on record: LYMP2-024 lymphoblastoid cell viability; series mostly up to 92.2 µM. In outline:
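Human lymphoblastoid cells (2500/well) in complete medium were preincubated 5 hr at 37 C, then exposed to compounds for 24 hr at 37 C. Intracellular ATP was read by CellTiter-Glo luminescence; AC50 from Hill-equation fits of concentration-response data.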

Assay [15] in a line: Cell Viability - LYMP1-002 - Assay at 40 hr (AID 994).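 Also: 0% = DMSO only and full inhibition = 92 µM tetraoctylammonium bromide; nearly all actives have a fitted effect of over 60% in size.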 The settings on record: LYMP1-002 lymphoblastoid cell viability; series mostly up to 92.2 µM. The method in brief: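 Human lymphoblastoid cells, 2500/well in complete medium, were preincubated 5 hr at 37 C, then exposed to compounds for 40 hr at 37 C. Intracellular ATP was read by CellTiter-Glo luminescence after 30 min at room temperature; AC50 from Hill-equation fits.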

Assay [16] can be described thus: qHTS assay for small molecule activators of the p53 signaling pathway (AID 651743; active = well fitted activation curve with a large enough effect in the signal ratio, not every such curve was filed as active; the % refers to the signal ratio; also: % of control where 0% means no effect). The settings on record: HCT-116 p53RE-bla, beta-lactamase FRET ratio, 16 h; activation: active compounds read high. The method in brief: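 HCT-116 p53RE-bla, 4,000 cells/well; 5 h settle; cpd/DMSO 16 h, 37 C; LiveBLAzer B/G 2 h RT; fluorescence intensity.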
Assay [17] concerns the target Tumor necrosis factor (Homo sapiens) (UniProt P01375). Put plainly: qHTS assay to identify small molecules that stimulate Tumor Necrosis Factor-alpha (TNF-alpha) secretion (AID 651757; active = well fitted curve in the direction sought with a large enough effect in the signal ratio; the % refers to the signal ratio; also: 0% is about no effect). The settings on record: Human cells, HTRF 665/615 ratio; series mostly up to 92.2 µM. In outline: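 THP-1 cells were exposed to compounds for 17 hrs at 37 C, after which secreted TNF-alpha was measured by homogeneous HTRF (TR-FRET) using cryptate- and XL665-labeled anti-TNF-alpha antibodies, read after 3 hr at room temperature.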

The nature of assay [18]: qHTS assay for small molecule antagonists of the retinoid-related orphan receptor gamma (ROR-gamma) signaling pathway - cell viability counter screen (AID 720652; active = well fitted curve in the direction sought with a large enough effect in the repeat runs; an effect the other way counts as inactive or inconclusive;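 also: CHO reporter cells with doxycycline-induced ROR-gamma expression; compound exposure lasted 16 hr before ATP read; % is scaled to controls: 0 for no effect and ±100 for the full control effect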). The settings on record: RORgamma reporter cell line viability counter screen; series mostly up to 92.2 µM. In outline: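 Counter screen in CHO cells carrying TET-inducible ROR-gamma and an ROR response element-luciferase reporter; cells plated 5 hr, compound pinned, doxycycline added, then 16 hr at 37 C. Viability read as intracellular ATP by CellTiter-Glo luminescence.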

The nature of assay [19]: qHTS assay for cell viability of HEK293 cells (AID 743288). Also: % is scaled to controls: 0 for no effect and ±100 for the full control effect; nearly all actives have a fitted effect of over 50% in size. The settings on record: ATP luminescence (CellTiter-Glo), 18 h, active compounds read low. The method in brief:
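Environmental chemicals tested in qHTS format against parental HEK293 cells; 18 h treatment, 37 C; read-out ATP luminescence (CellTiter-Glo), 30 min RT development.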

A short description of assay [20]: Cellular Toxicity (caspase-3) Renal Proximal Tubule (AID 667).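 Also: cells exposed to compound for 16 hours at 37 °C before detection; 0% = DMSO basal and 100% = 10 µM staurosporine.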 The settings on record: renal proximal tubule cells; series mostly up to 91.7 µM. The method in brief: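 Luminescent caspase 3/7 signal from peptide-aminoluciferin cleavage measures apoptosis in freshly isolated rat kidney proximal tubule cells after 16 h compound exposure. Concentration-response data are normalized to DMSO and 10 uM staurosporine, and AC50 values come from Hill equation fits.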

This note sets out measurements from PubChem BioAssay (NCATS).

Molecules are shown by their SMILES. “And” between values parts separate entries of the source, which are not always exact repeats. Identical values can stand only once. Values without a mark were called inactive. Inconclusive results are not listed. The source made the active and inactive calls. Unless noted, calls follow the shape of the dose curve; as a rule, active = well fitted curve in the direction sought with a large enough effect; inconclusive = small, poorly fitted or top-dose-only effect, or another doubt; inactive = no such curve, though single readings can be large; an effect the other way counts as inactive or inconclusive.

Tumor necrosis factor (Homo sapiens), sequence (P01375 whole entry, looked up): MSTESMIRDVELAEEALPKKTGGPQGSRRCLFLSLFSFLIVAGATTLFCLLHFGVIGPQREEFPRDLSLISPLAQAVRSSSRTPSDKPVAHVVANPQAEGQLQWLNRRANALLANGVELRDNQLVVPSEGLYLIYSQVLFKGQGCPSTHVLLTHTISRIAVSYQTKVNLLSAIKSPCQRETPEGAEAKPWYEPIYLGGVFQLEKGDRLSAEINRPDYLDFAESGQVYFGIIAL
Cytochrome P450 3A4 (Homo sapiens), sequence (P08684 whole entry, looked up): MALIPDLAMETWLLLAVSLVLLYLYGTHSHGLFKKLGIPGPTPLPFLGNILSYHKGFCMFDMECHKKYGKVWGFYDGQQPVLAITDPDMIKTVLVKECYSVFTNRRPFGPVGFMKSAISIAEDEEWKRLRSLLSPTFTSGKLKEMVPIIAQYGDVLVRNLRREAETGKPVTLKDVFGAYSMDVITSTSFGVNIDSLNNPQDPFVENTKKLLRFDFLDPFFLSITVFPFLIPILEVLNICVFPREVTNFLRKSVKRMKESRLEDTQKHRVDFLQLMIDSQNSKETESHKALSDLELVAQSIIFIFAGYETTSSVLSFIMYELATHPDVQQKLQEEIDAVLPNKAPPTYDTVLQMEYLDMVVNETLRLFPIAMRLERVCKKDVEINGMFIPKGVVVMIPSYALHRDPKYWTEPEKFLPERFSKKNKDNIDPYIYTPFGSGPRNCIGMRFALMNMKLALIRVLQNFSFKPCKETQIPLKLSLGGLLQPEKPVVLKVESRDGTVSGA

Consider `CCN(CC)CCO`, for which the Potency in [1] and in assay [2] was over 92 µM throughout. Also, the Potency entry in assay [3], in [4], in assay [5], in assay [7], in [8] and in assay [9] was “inactive” in each case. Also, the Potency entry in assay [10], in assay [11], in assay [12], in assay [13], in assay [14] and in assay [15] was “inactive” each time. For the same compound, the Potency entry in assay [18] was “inactive”. The compound was called inactive in assay [6] and in [17]. Moreover, in [16], the activation was 0.771%. Moreover, in assay [19], the max response was -8.96%.

On to `CNC(=O)O/N=C/C(C)(C)S(C)=O` (centres undefined), for which the Potency in [1] and in assay [2] was over 92 µM in each case. Moreover, the Potency result in [3], in [4], in [5], in assay [7], in [8] and in assay [9] was “inactive” throughout. Also, the Potency entry in assay [10], in assay [11], in assay [12], in assay [13], in [14] and in assay [15] was “inactive” throughout. In addition, the Potency entry in assay [18] is “inactive”. The result in assay [20], in assay [6] and in assay [17] was inactive. Also, the activation in [16] was -0.482% and 5.01%. For the same compound, the max response in assay [19] is 0.711% and -4.36%.

Turning to `CCCN(CCC)c1c([N+](=O)[O-])cc(C(F)(F)F)cc1[N+](=O)[O-]`, the Potency in [1] and in assay [2] was over 92 µM throughout. For the same compound, the Potency entry in [3], in assay [5], in assay [7], in assay [8], in assay [9] and in [10] was “inactive” each time. Moreover, the Potency result in assay [11], in assay [12], in assay [13], in assay [14], in assay [15] and in assay [18] was “inactive” in each case. The compound was classed as inactive in assay [20], in assay [6] and in [17]. In addition, the max response in [19] is 12.8% and -6.09%.

Regarding `O=P(OCCCl)(OCCCl)OCCCl`, the Potency in [1] and in assay [2] was over 92 µM each time. The Potency entry in assay [3], in assay [4], in assay [5], in [8], in assay [9] and in assay [10] was “inactive” throughout. Besides, the Potency result in assay [11], in [12], in assay [13], in [14], in [15] and in assay [18] was “inactive” throughout. Further, the call in assay [6] and in [17] was inactive. Further, the activation in assay [16] is -2.67%. Besides, in assay [19], the max response was -2.52%.

Take `C=CCc1cc(OC)c2c(c1)OCO2`: the Potency is over 92 µM in assay [2] and 10 µM (active) in [4]. Further, the Potency entry in assay [3], in assay [5], in assay [7], in assay [8], in [9] and in assay [10] was “inactive” throughout. Besides, the Potency result in assay [11], in [12], in assay [13], in [14], in assay [15] and in assay [18] was “inactive” each time. Besides, the outcome in [20], in [6] and in assay [17] was inactive. The activation in assay [16] is -0.222%. Besides, in assay [19], the max response was -6.53%.
